Results on 14 compounds are retold here after PubChem BioAssay (NCI).

What all share (experiment): NCI-60 one-dose screen, 48 h (100 = growth as untreated, 0 = no growth, -100 = all killed)
The test system of one assay is HCT-15 colon. The conditions noted are these: 10 µM.
A further assay deals with HT29 colon. The conditions noted are these: 10 µM.
A further assay deals with SNB-75 CNS. The conditions noted are these: 10 µM.
The next assay has as its system SNB-19 CNS. The settings on record: 10 µM.
The next assay deals with PC-3 prostate. The conditions noted are these: 10 µM.
In another assay the test system is UACC-62 melanoma.
Another assay has as its system SK-MEL-28 melanoma. The conditions noted are these: 10 µM.
Another assay relates to LOX IMVI melanoma. The conditions noted are these: 10 µM.
In a further assay the test system is SK-MEL-5 melanoma. The settings on record: 10 µM.
A further assay concerns U251 CNS. The conditions noted are these: 10 µM.

Values joined by “and” are separate entries in the source; they are usually repeats but may differ in a detail not shown here. Equal values may be shown once. About 83,000 compounds went through this panel and 20% of them were active in at least one assay; those are over-represented in the sample as a whole.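 Method: cells in 96-well plates; compound added at one concentration; 48 h incubation; percent growth measured; values under 10 scored active.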 Active and inactive are the calls of the source.

Consider `c1ccc(CN2COc3c(ccc4c3OCN(Cc3ccccc3)C4)C2)cc1`, for which the growth was 28% (inactive) in the assay with HCT-15 colon; 27% (inactive) with HT29 colon; 43.7% (inactive) in the assay on SNB-75 CNS; 24% (inactive) in the assay with SNB-19 CNS; 36.5% (inactive) with PC-3 prostate; -39.1% (active) in the assay with UACC-62 melanoma (10 µM unless noted). Besides, the growth with SK-MEL-28 melanoma is 34.1% (inactive).

For `CC(C(=O)O)(C1CCCCC1)C1(O)CCCCC1` (stereo not drawn), the growth in the assay on HCT-15 colon is 104% (inactive); in the assay on HT29 colon, 101% (inactive); in the assay with SNB-75 CNS it was 85.2% (inactive); with SNB-19 CNS, 111% (inactive); with PC-3 prostate it was 94.9% (inactive); in the assay on UACC-62 melanoma (10 µM unless noted), 113% (inactive). Moreover, the growth in the assay on LOX IMVI melanoma is 95.3% (inactive); in the assay with SK-MEL-28 melanoma, 107% (inactive).

Take `COc1ccccc1N1CCN(C(=S)Nc2ccccc2)CC1`: the growth was 103% (inactive) in the assay on HCT-15 colon; 96.7% (inactive) in the assay on HT29 colon; 84% (inactive) in the assay with SNB-75 CNS; 99.6% (inactive) with SNB-19 CNS; 89.9% (inactive) in the assay with PC-3 prostate; 97.9% (inactive) with SK-MEL-5 melanoma. The growth in the assay on UACC-62 melanoma (10 µM unless noted) is 98.2% (inactive); with LOX IMVI melanoma, 90.4% (inactive); in the assay with SK-MEL-28 melanoma it was 105% (inactive).

For the compound `COC(=O)Nc1cccc(Cl)c1OC`, the growth with HCT-15 colon was 96.4% (inactive); in the assay with HT29 colon, 111% (inactive); in the assay with SNB-75 CNS, 99% (inactive); with SNB-19 CNS it was 112% (inactive); in the assay on PC-3 prostate, 103% (inactive); with SK-MEL-5 melanoma, 100% (inactive). Further, the values for the growth in the assay on UACC-62 melanoma (10 µM unless noted) and in the assay on SK-MEL-28 melanoma were 111% (inactive) and 114% (inactive), respectively.

With `CC1(C)OC(=O)C(c2ccsc2)C(=O)O1`, the growth is 109% (inactive) with HCT-15 colon; 100% (inactive) with HT29 colon; 92.5% (inactive) in the assay on SNB-75 CNS; 108% (inactive) in the assay on SNB-19 CNS; 85% (inactive) in the assay on PC-3 prostate; 101% (inactive) with SK-MEL-5 melanoma. In addition, the growth in the assay with UACC-62 melanoma (10 µM unless noted) is 105% (inactive); in the assay with LOX IMVI melanoma, 88.8% (inactive); in the assay with SK-MEL-28 melanoma, 115% (inactive).

On to `COc1cc2c3cc1Oc1c(OC)c(OC)cc4c1C(Cc1ccc(O)c(c1)Oc1ccc(cc1)CC3N(C)CC2)N(C)CC4` (stereo not drawn), for which the growth was 6.32% (active) with HCT-15 colon; -21.8% (active) in the assay on HT29 colon; 33.3% (inactive) with SNB-75 CNS; -95.9% (active) in the assay with U251 CNS; 1.26% (active) with PC-3 prostate; -98.2% (active) in the assay with SK-MEL-5 melanoma. Further, the growth in the assay with UACC-62 melanoma (10 µM) is 27.6% (inactive); in the assay with UACC-62 melanoma (100 µM) it was 98.2% (inactive) and -80.6% (active); with LOX IMVI melanoma it was -90.5% (active); with SK-MEL-28 melanoma, -80.8% (active).

Regarding `CC(=O)OCCO`, the growth in the assay with HCT-15 colon was 107% (inactive); in the assay with HT29 colon it was 120% (inactive); with SNB-75 CNS, 84.7% (inactive); in the assay on SNB-19 CNS, 110% (inactive); in the assay on PC-3 prostate, 104% (inactive); in the assay on SK-MEL-5 melanoma it was 102% (inactive). For the same compound, the results for the growth with UACC-62 melanoma (10 µM unless noted), in the assay on LOX IMVI melanoma and in the assay with SK-MEL-28 melanoma were 108% (inactive), 107% (inactive) and 100% (inactive), respectively.

Regarding `S=C1NCc2cncnc2N1`, the growth with HCT-15 colon was 95.4% (inactive); with HT29 colon it was 104% (inactive); with SNB-75 CNS it was 86.6% (inactive); in the assay with SNB-19 CNS it was 109% (inactive); with PC-3 prostate, 96.1% (inactive); in the assay with SK-MEL-5 melanoma, 103% (inactive). The values for the growth in the assay with UACC-62 melanoma (10 µM unless noted), in the assay with LOX IMVI melanoma and with SK-MEL-28 melanoma were 108% (inactive), 104% (inactive) and 107% (inactive), respectively.

As to `CC[N+](C)(CC)CCO`, the growth in the assay on HCT-15 colon was 97.8% (inactive); with HT29 colon, 103% (inactive); in the assay on SNB-75 CNS it was 108% (inactive); in the assay on SNB-19 CNS, 97.7% (inactive); in the assay with PC-3 prostate, 102% (inactive); with SK-MEL-5 melanoma it was 101% (inactive). Besides, the growth with UACC-62 melanoma (10 µM unless noted) was 102% (inactive); with LOX IMVI melanoma it was 101% (inactive); in the assay on SK-MEL-28 melanoma, 110% (inactive).

As to `Oc1ccc2c(c1)OCC1(O)Cc3cc(O)c(O)cc3C21` (stereo not drawn), the growth in the assay with HCT-15 colon is 80.6% (inactive); with HT29 colon, 92.4% (inactive); in the assay on SNB-75 CNS, 22.8% (inactive); in the assay on U251 CNS, 90.7% (inactive); in the assay on PC-3 prostate, 69.5% (inactive); in the assay with SK-MEL-5 melanoma it was 95.5% (inactive). Also, the growth in the assay with UACC-62 melanoma (10 µM unless noted) is 91.5% (inactive); with LOX IMVI melanoma, 98.2% (inactive).

Turning to `O=S(=O)(O)c1cc(O)c2c(N=Cc3ccccc3O)c(S(=O)(=O)O)ccc2c1`, the growth in the assay on HCT-15 colon is 99.9% (inactive); in the assay on HT29 colon, 103% (inactive); in the assay on SNB-75 CNS, 93.4% (inactive); in the assay with SNB-19 CNS, 108% (inactive); in the assay with PC-3 prostate, 95.5% (inactive); with SK-MEL-5 melanoma, 103% (inactive). For the same compound, the growth with UACC-62 melanoma (10 µM unless noted) was 113% (inactive); in the assay on SK-MEL-28 melanoma, 114% (inactive).

For `Sc1ccc(Nc2c3ccccc3nc3ccccc23)cc1`, the growth in the assay on HCT-15 colon is 79.4% (inactive); in the assay on HT29 colon it was 88.6% (inactive); with SNB-75 CNS, 61.9% (inactive); in the assay on SNB-19 CNS it was 79.8% (inactive); with PC-3 prostate it was 76.5% (inactive); with SK-MEL-5 melanoma, 56.6% (inactive). Also, the results for the growth in the assay on UACC-62 melanoma (10 µM unless noted), with LOX IMVI melanoma and with SK-MEL-28 melanoma were 63% (inactive), 88.5% (inactive) and 101% (inactive), respectively.

For `CN(C)c1ccc2nc3ccc(=N)cc-3sc2c1`, the growth is 38.8% (inactive) with HCT-15 colon; 85.3% (inactive) with HT29 colon; 22.3% (inactive) with SNB-75 CNS; 81.1% (inactive) with SNB-19 CNS; 12.3% (inactive) with PC-3 prostate; 0.247% (active) in the assay on SK-MEL-5 melanoma. Further, the growth was 36% (inactive) in the assay on UACC-62 melanoma (10 µM unless noted) and 82.9% (inactive) with SK-MEL-28 melanoma.

Take `CC(=O)c1ccc(N=C(C#N)C2=C(O)c3ccccc3C2=O)cc1`: the growth in the assay on HCT-15 colon is 113% (inactive); in the assay with HT29 colon, 98.7% (inactive); with SNB-75 CNS, 78.8% (inactive); in the assay on SNB-19 CNS it was 101% (inactive); in the assay with PC-3 prostate, 100% (inactive); in the assay with UACC-62 melanoma (10 µM unless noted) it was 109% (inactive). The growth in the assay with SK-MEL-28 melanoma was 113% (inactive).
